Consider 40 molecules from PubChem BioAssay.

SMILES strings stand for the structures. Calls of active or inactive are those of the source.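 Rule for the calls: active = at least 20% inhibition of 6-phosphogluconate dehydrogenase activity; inactive = the rest.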

As a reminder, the inhibition is the drop in the measured response relative to a control, in per cent.

The target in the assay is 6-phosphogluconate dehydrogenase, decarboxylating (Homo sapiens) (UniProt P52209). As to the kind of experiment: inhibition of human phosphogluconate dehydrogenase – biochemical, recombinant enzyme, NADPH absorbance, primary screen (AID 1159550). The note with it: recombinant 6PGD, NADPH absorbance 341 nm; at 10 µM; hits give high values.
6-phosphogluconate dehydrogenase, decarboxylating (Homo sapiens), sequence (P52209 whole entry, looked up): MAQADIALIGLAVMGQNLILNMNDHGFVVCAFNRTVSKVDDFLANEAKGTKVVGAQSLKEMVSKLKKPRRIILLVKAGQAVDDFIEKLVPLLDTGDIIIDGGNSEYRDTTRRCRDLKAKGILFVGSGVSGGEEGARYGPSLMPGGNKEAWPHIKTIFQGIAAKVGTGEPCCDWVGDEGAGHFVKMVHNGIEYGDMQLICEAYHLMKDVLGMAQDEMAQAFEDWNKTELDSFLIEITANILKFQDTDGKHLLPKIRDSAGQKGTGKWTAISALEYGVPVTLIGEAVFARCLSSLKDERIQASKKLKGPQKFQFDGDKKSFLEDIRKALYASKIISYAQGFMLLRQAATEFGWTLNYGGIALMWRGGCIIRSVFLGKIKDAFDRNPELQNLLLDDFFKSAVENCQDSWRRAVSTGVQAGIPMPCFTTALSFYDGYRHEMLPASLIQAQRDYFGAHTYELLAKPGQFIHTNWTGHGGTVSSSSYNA
In the case of `C[C@H](CCC(=O)O)[C@H]1CC[C@H]2[C@@H]3C[C@H](O)[C@@H]4C[C@H](O)CC[C@]4(C)[C@H]3CC[C@]12C`, the inhibition is 2.54% (inactive).

Regarding `CN1c2ccccc2C(=O)N2CCc3c([nH]c4ccc(O)cc34)[C@H]21`, the inhibition is 3.55% (inactive).

Turning to `C[C@H]1O[C@H]1P(=O)(O)O`, the inhibition was 6.14% (inactive).

Regarding `CS(=O)(=O)CCCCN=C=S`, the inhibition was 1.33% (inactive).

Regarding `O=C1C=CC2=C3c4cc(O)c(O)cc4CC3(O)COC2=C1` (stereo not given), the inhibition was 4.16% (inactive).

On to `COc1ccc(C2COc3cc(O)ccc3C2)c(OC)c1O` (stereo not given), for which the inhibition is 1.81% (inactive).

Turning to `CC(=O)Oc1cc2c(c(C)c1OC(C)=O)CC=C1[C@@]2(C)CC[C@@]2(C)[C@@H]3C[C@](C)(C(=O)O)CC[C@]3(C)CC[C@]12C`, the inhibition was 0.972% (inactive).

On to `Oc1ccc2c(c1)OC[C@H]1c3cc4c(cc3O[C@@H]21)OCO4`, for which the inhibition was -3% (inactive).

As to `COc1ccc(-c2cc(=O)c3c(O)cc(O[C@H]4O[C@H](CO[C@@H]5O[C@@H](C)[C@H](O)[C@@H](O)[C@H]5O)[C@@H](O)[C@H](O)[C@H]4O)cc3o2)cc1`, the inhibition was 17.5% (inactive).

`COC(=O)C(O)[C@H]1C(C)(C)[C@@H](OC(C)=O)[C@@H]2CC3=C4CC(=O)O[C@@H](c5ccoc5)[C@]4(C)CCC3[C@@]1(C)C2=O` (stereo not given in full): the inhibition was 12.8% (inactive).

For `C[C@H](C[C@@H](O)[C@@H]1OC1(C)C)[C@@H]1CC[C@]2(C)C3=CC[C@H]4C(C)(C)C(=O)CC[C@]4(C)[C@H]3CC[C@@]12C`, the inhibition is -0.309% (inactive).

As to `CC(CCC(=O)O)C1CCC2C3CCC4CCCCC4(C)C3CCC12C` (stereo not given), the inhibition was 14% (inactive).

On to `Cc1cc(=O)c2c(O)c(C)c(O)cc2o1`, for which the inhibition was 15% (inactive).

For `Cc1ccc(C(C)C)c(O)c1C(=O)O`, the inhibition is 7.11% (inactive).

Turning to `CCN1CC2CCC(OC)C34C2C(O)C2(OCOC25CC(OC)C2CC3(O)C5C2OC)C14` (stereo not given), the inhibition is 4.26% (inactive).

`CC1(C)C(=O)C2OC2C2(C)C1CC(=O)C1(C)C2CCC2(C)C(c3ccoc3)OC(=O)C3OC321` (stereo not given): the inhibition was 2.22% (inactive).

Take `COc1ccc(-c2coc3cc(O)c(OC)cc3c2=O)cc1`: the inhibition was 10.5% (inactive).

Turning to `O=C(O)[C@H]1CCCNC1`, the inhibition is 2.88% (inactive).

As for `CC(C)/C(O)=C1/C(=O)O[C@@H](c2ccoc2)[C@]2(C)C(O)[C@@H](O)[C@@]34OC5(C)OC67CC(C)(C(O)[C@]6(O)[C@@H](O)[C@]3(O5)C12)[C@H](CC(=O)O)[C@]74C` (stereo not given in full), the inhibition is 16.8% (inactive).

For the molecule `CC(C)C(N)C(=O)NC(Cc1c[nH]c2ccccc12)C(=O)O` (stereo not given), the inhibition is 4.18% (inactive).

Regarding `COC(=O)CCC(=O)O[C@H]1CCC2(C)C(CCC3C2C(=O)[C@@H](O)C2(C)C3CC3OC4(CCC(C)CO4)C(C)C32)C1` (stereo not given in full), the inhibition was 4.65% (inactive).

Regarding `CCCCC(CC)COC(=O)COc1cc(Cl)c(Cl)cc1Cl` (stereo not given), the inhibition was 4.06% (inactive).

In the case of `C=CC(C)(O)CCC=C(C)C` (stereo not given), the inhibition is -3.42% (inactive).

`CC1(C)CCC2(C(=O)O)C(O)CC3(C)C(=CCC4C5(C)CCC(O)C(C)(C)C5CCC43C)C2C1` (stereo not given): the inhibition was -10.1% (inactive).

As to `COc1cc(O)c2c(=O)cc(-c3ccc(O)cc3)oc2c1`, the inhibition is 6.18% (inactive).

Regarding `COc1ccc2c(c1)OC/C(=C/c1ccc(O)c(O)c1)C2=O`, the inhibition was 2.37% (inactive).

For `C=CC(C1=CC(=O)C(OC)=C(OC)C1=O)c1ccccc1` (stereo not given), the inhibition was 3.55% (inactive).

Regarding `O=C(Oc1cc([C@H]2Oc3cc(O)cc(O)c3C[C@H]2O)cc2c([C@H]3Oc4cc(O)cc(O)c4C[C@H]3O)cc(O)c(OC(=O)c3cc(O)c(O)c(O)c3)c2c1=O)c1cc(O)c(O)c(O)c1`, the inhibition is -0.352% (inactive).

For `CC1OC(OC2C(Oc3cc(O)c4c(=O)cc(-c5ccc(O)cc5)oc4c3)OC(CO)C(O)C2O)C(O)C(O)C1O` (stereo not given), the inhibition was -11.1% (inactive).

Regarding `CC(C)CC(NC(=O)C1CCCN1C(=O)C(N)C(C)C)C(=O)O` (stereo not given), the inhibition is 14% (inactive).

As for `C=C(C)C1Cc2c(ccc(C(=O)O)c2O)O1` (stereo not given), the inhibition is -0.806% (inactive).

For the molecule `CC(=O)O[C@H]1CC[C@]2(C)C(C[C@@H](OC(C)=O)[C@]3(C)C4=CC(=O)OC(c5ccoc5)[C@@]4(C)CCC23)C1(C)C` (stereo not given in full), the inhibition was 5.97% (inactive).

As for `CC(=O)NC(Cc1c[nH]c2ccccc12)C(N)=O` (stereo not given), the inhibition was -11.6% (inactive).

Regarding `Oc1ccc2c(c1)OC[C@]1(O)Cc3cc(O)c(O)cc3C21` (stereo not given in full), the inhibition was 9.03% (inactive).

Take `CC(C)(O)[C@@H]1Cc2cc3ccc(=O)oc3cc2O1`: the inhibition was -0.979% (inactive).

Regarding `C=C[C@@H]1CN2CC[C@@H]1C[C@@H]2[C@@H](O)c1ccnc2ccc(OC)cc12`, the inhibition is 8.78% (inactive).

Turning to `COc1ccc(-c2cc(=O)c3ccc(OC)cc3o2)cc1`, the inhibition is -4.22% (inactive).

Take `CCOc1ccc(C(=O)c2cc(O)c(OC)c(OC)c2O)cc1`: the inhibition is 0.271% (inactive).

Consider `CC(=O)O[C@H]1CC[C@]2(C)C3=CC(=O)[C@@]4(C)C(C[C@@H]5OC6(OCC(C)CC6Br)C(C)[C@@H]54)C3CC[C@H]2C1` (stereo not given in full), for which the inhibition is 6.67% (inactive).

Turning to `COc1cc2c(cc1OC)[C@@H]1C(=O)c3c(O)cc4c(c3O[C@@H]1CO2)C=CC(C)(C)O4`, the inhibition is 12.7% (inactive).
